The record followed here is PubChem BioAssay (NCI).

Each structure is given as a SMILES string. Compounds without any hit were thinned out: in the full panel of roughly 83,000, 20% have a hit.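 Results are percent growth after 48 hours of single-concentration exposure. 100 means growth as in untreated cells, lower positive values show inhibition; negative values down to -100 show cell death.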 Unmarked numbers belong to inactive results. Active and inactive are the calls of the source. The calls were made as follows: active = growth percent below 10; inactive = the rest.

For one assay, the system named is HCT-15 colon. Nature of the assay: NCI-60 one-dose screen, 48 h (100 = growth as untreated, 0 = no growth, -100 = all killed). Particulars: 10 µM unless noted.
Take `NS(=O)(=O)c1ccc(-n2nc(-c3ccc(Cl)cc3)ccc2=O)cc1`: the growth was 84.5%.

`Nc1nc(Cl)cc(NCCCCNc2cc(Cl)nc(N)n2)n1`: the growth was 114%.

With `Fc1ccc(/C=N/n2c(-c3cc(Cl)cc(Cl)c3Cl)nn(CNc3ccc(Cl)nn3)c2=S)cc1`, the growth was 110%.

As to `COc1cc(-c2nc3ccccc3s2)ccc1OCc1nc2n(n1)S(=O)(=O)c1ccccc1N2C`, the growth was 91.5%.

Turning to `Cc1c(Cl)ccc2c(C(=O)Cl)cc(-c3ccccc3)nc12`, the growth is 101%.

With `CN1CCN(Cn2nc(-c3cc(Cl)cc(Cl)c3Cl)n(/N=C/c3ccc(Cl)cc3)c2=S)CC1`, the growth was 93.5%.

On to `COc1cc2nc(C(=O)N3CCCCC3)cc(Nc3ccccc3)c2cc1OC`, for which the growth was 102%.

`COc1ccccc1N1CCN(CC(O)COc2c(Br)c(Br)c(Br)c3c2OC(C)(C)C3)CC1` (stereo not drawn): the growth was 24.6%.

On to `COc1cc(Cn2cc3c(c2)-c2onc(CO)c2CC3)cc(OC)c1OC`, for which the growth is 89%.

In the case of `CN1CCN(C(=O)/C=C/c2ccc([N+](=O)[O-])o2)CC1`, the growth is 63.8%.

Regarding `CC(C)C1(C(C)C)NC(=O)NC1=O`, the growth was 110%.

Consider `COc1cc(/C=C/C(=O)c2c(C)n([O-])c3cc(C)c(C)cc3[n+]2=O)cc(OC)c1OC`, for which the growth was 51.7%.

Consider `COc1cc(/C=C\c2cc(/C=C\c3ccc(O)c(OC)c3)n(C(=O)CNc3ccccc3OC)n2)ccc1O`, for which the growth was 56.3%.

`OCc1cn(-c2ccc(Cl)cc2)nc1-c1ccc(O)cc1`: the growth was 93.7%.

Turning to `CCc1c2cc(Cl)ccc2n2cc(Cc3ccccc3)[nH]c(=O)c12`, the growth was 98.9%.

`Nc1ncnc2c1ccn2-c1cccc(NC(=O)c2cccc(C(F)(F)F)c2)c1`: the growth was 41.7%.

As for `COc1ccc(Cl)cc1NC(=O)c1cc2c([nH]1)-c1nc(NC(=O)C(C)(C)C)sc1CC2`, the growth was 49.1%.

Regarding `COc1ccc(-c2coc3c(CO)c(O)ccc3c2=O)cc1`, the growth was 43.2%.

Take `CC(=O)c1cc2c(c(O)c1C)C(=O)C(=O)c1c(O)cccc1-2`: the growth was -61.3% (active).

For `O=C(Cn1c2ccccc2c2ccncc21)N/N=C\c1ccc2ccccc2c1`, the growth was 23.8%.

With `OC(COc1ccccc1Cl)CN1CCN(c2ccc(Cl)cc2)CC1` (stereo not drawn), the growth is 90.5%.

Regarding `O=C(Nc1ccc(-n2ccc3c(NC(=O)c4ccccc4)nccc32)cc1)c1cccc(C(F)(F)F)c1`, the growth is 14.1%.

`Cc1cc(N2CCOCC2)nc(N(CCNc2ccnc3cc(Cl)ccc23)Cc2ccco2)n1`: the growth was 35.8%.

Turning to `CCCCC(=O)Nc1nc2ccc(SCCC)cc2s1`, the growth is 43.6%.

`COc1cc2ncnc(Oc3ccc(NC(=O)Nc4ccc(CN5CCOCC5)c(C(F)(F)F)c4)c4ccccc34)c2cc1OC`: the growth was 32.9%.

As to `FC(F)(F)c1cccc([Si](F)(c2cccc(C(F)(F)F)c2)c2cccc(C(F)(F)F)c2)c1`, the growth was 72.1%.

As to `O=C(O)c1cccc(S(=O)(=O)c2ccccc2)c1`, the growth was 99.4%.

Regarding `C=C1C(=O)O[C@H]2[C@H]1CC/C(COC(=O)CCCC(=O)OC/C1=C/CC[C@@]3(C)O[C@H]3[C@H]3OC(=O)C(=C)[C@@H]3CC1)=C\CC[C@@]1(C)O[C@@H]21`, the growth was 4.33% (active).

Regarding `Cc1c(F)cccc1NC(=O)c1sc2nc3c(cc2c1N)CCCCC3`, the growth was 28.5%.

In the case of `O=C(Nc1cccc([N+](=O)[O-])c1)Nc1cccc([N+](=O)[O-])c1`, the growth is 24.6%.

As for `O=C(N/N=C1\SCC(=O)N1c1ccccc1)c1cc(-c2cc3ccccc3o2)nn1-c1ccccc1`, the growth was 106%.

For `COc1cc(-c2nc(N)n(CC(=O)Nc3ccc(/C(C)=N\O)cc3)n2)cc(OC)c1OC`, the growth is 101%.

Consider `O=C(Cn1c2ccccc2c2ccncc21)N/N=C/c1c[nH]c2ccccc12`, for which the growth was 93.4%.

On to `CCCN1C(=O)CSC1=Nc1ccc2cc3ccc(N=C4SCC(=O)N4CCC)cc3nc2c1`, for which the growth is 24.4%.

As to `CCc1cccc(C)c1NC(=O)c1sc2nc3c(cc2c1N)CCCCC3`, the growth was 27.5%.

Turning to `NC(=S)NNC1CCCCC1`, the growth was 99.7%.

For the compound `CC(C)(C)C(=O)Nc1nc2c(s1)CCc1ccn(S(=O)(=O)c3ccccc3)c1-2`, the growth is 92.8%.

Regarding `Nc1ncnc2c1c(-c1ccc(Oc3ccccc3)cc1)nn2C[C@@H]1SSC[C@H]1O`, the growth is 70.4%.

Consider `Cc1ccc[n+](CC(=O)c2cccc3ccccc23)c1`, for which the growth was 102%.

The test system of a further assay is HT29 colon. Described as above. Particulars: 10 µM unless noted.
Regarding `NS(=O)(=O)c1ccc(-n2nc(-c3ccc(Cl)cc3)ccc2=O)cc1`, the growth was 104%.

Regarding `Nc1nc(Cl)cc(NCCCCNc2cc(Cl)nc(N)n2)n1`, the growth was 109%.

For `Fc1ccc(/C=N/n2c(-c3cc(Cl)cc(Cl)c3Cl)nn(CNc3ccc(Cl)nn3)c2=S)cc1`, the growth is 103%.

For `COc1cc(-c2nc3ccccc3s2)ccc1OCc1nc2n(n1)S(=O)(=O)c1ccccc1N2C`, the growth was 100%.

On to `Cc1c(Cl)ccc2c(C(=O)Cl)cc(-c3ccccc3)nc12`, for which the growth was 116%.

In the case of `CN1CCN(Cn2nc(-c3cc(Cl)cc(Cl)c3Cl)n(/N=C/c3ccc(Cl)cc3)c2=S)CC1`, the growth is 117%.

Take `COc1cc2nc(C(=O)N3CCCCC3)cc(Nc3ccccc3)c2cc1OC`: the growth was 104%.

Regarding `COc1ccccc1N1CCN(CC(O)COc2c(Br)c(Br)c(Br)c3c2OC(C)(C)C3)CC1` (stereo not drawn), the growth is 5.44% (active).

Take `COc1cc(Cn2cc3c(c2)-c2onc(CO)c2CC3)cc(OC)c1OC`: the growth was 104%.

As to `CN1CCN(C(=O)/C=C/c2ccc([N+](=O)[O-])o2)CC1`, the growth is 81.8%.

As to `CC(C)C1(C(C)C)NC(=O)NC1=O`, the growth is 103%.

With `COc1cc(/C=C/C(=O)c2c(C)n([O-])c3cc(C)c(C)cc3[n+]2=O)cc(OC)c1OC`, the growth is 70.6%.

Turning to `COc1cc(/C=C\c2cc(/C=C\c3ccc(O)c(OC)c3)n(C(=O)CNc3ccccc3OC)n2)ccc1O`, the growth was 109%.

With `OCc1cn(-c2ccc(Cl)cc2)nc1-c1ccc(O)cc1`, the growth was 92.6%.

On to `CCc1c2cc(Cl)ccc2n2cc(Cc3ccccc3)[nH]c(=O)c12`, for which the growth was 110%.

For the compound `Nc1ncnc2c1ccn2-c1cccc(NC(=O)c2cccc(C(F)(F)F)c2)c1`, the growth was 58.4%.

For `COc1ccc(Cl)cc1NC(=O)c1cc2c([nH]1)-c1nc(NC(=O)C(C)(C)C)sc1CC2`, the growth was 59.1%.

Take `COc1ccc(-c2coc3c(CO)c(O)ccc3c2=O)cc1`: the growth is 85.8%.

As to `CC(=O)c1cc2c(c(O)c1C)C(=O)C(=O)c1c(O)cccc1-2`, the growth was -15.5% (active).

Regarding `O=C(Cn1c2ccccc2c2ccncc21)N/N=C\c1ccc2ccccc2c1`, the growth is -8.93% (active).

For `OC(COc1ccccc1Cl)CN1CCN(c2ccc(Cl)cc2)CC1` (stereo not drawn), the growth is 113%.

Regarding `O=C(Nc1ccc(-n2ccc3c(NC(=O)c4ccccc4)nccc32)cc1)c1cccc(C(F)(F)F)c1`, the growth was 2.7% (active).

`Cc1cc(N2CCOCC2)nc(N(CCNc2ccnc3cc(Cl)ccc23)Cc2ccco2)n1`: the growth is 3.4% (active).

Take `CCCCC(=O)Nc1nc2ccc(SCCC)cc2s1`: the growth is 18%.

For `COc1cc2ncnc(Oc3ccc(NC(=O)Nc4ccc(CN5CCOCC5)c(C(F)(F)F)c4)c4ccccc34)c2cc1OC`, the growth is 14.2%.

Consider `FC(F)(F)c1cccc([Si](F)(c2cccc(C(F)(F)F)c2)c2cccc(C(F)(F)F)c2)c1`, for which the growth is 59.3%.

Take `O=C(O)c1cccc(S(=O)(=O)c2ccccc2)c1`: the growth was 104%.

With `C=C1C(=O)O[C@H]2[C@H]1CC/C(COC(=O)CCCC(=O)OC/C1=C/CC[C@@]3(C)O[C@H]3[C@H]3OC(=O)C(=C)[C@@H]3CC1)=C\CC[C@@]1(C)O[C@@H]21`, the growth was -40% (active).

`Cc1c(F)cccc1NC(=O)c1sc2nc3c(cc2c1N)CCCCC3`: the growth was 15.6%.

Regarding `O=C(Nc1cccc([N+](=O)[O-])c1)Nc1cccc([N+](=O)[O-])c1`, the growth is 40.9%.

On to `O=C(N/N=C1\SCC(=O)N1c1ccccc1)c1cc(-c2cc3ccccc3o2)nn1-c1ccccc1`, for which the growth is 107%.

As for `COc1cc(-c2nc(N)n(CC(=O)Nc3ccc(/C(C)=N\O)cc3)n2)cc(OC)c1OC`, the growth was 86.4%.

With `O=C(Cn1c2ccccc2c2ccncc21)N/N=C/c1c[nH]c2ccccc12`, the growth was 44.2%.

Regarding `CCCN1C(=O)CSC1=Nc1ccc2cc3ccc(N=C4SCC(=O)N4CCC)cc3nc2c1`, the growth is 4.45% (active).

For the compound `CCc1cccc(C)c1NC(=O)c1sc2nc3c(cc2c1N)CCCCC3`, the growth was 8.55% (active).

With `NC(=S)NNC1CCCCC1`, the growth was 94.4%.

In the case of `CC(C)(C)C(=O)Nc1nc2c(s1)CCc1ccn(S(=O)(=O)c3ccccc3)c1-2`, the growth was 79.5%.

On to `Nc1ncnc2c1c(-c1ccc(Oc3ccccc3)cc1)nn2C[C@@H]1SSC[C@H]1O`, for which the growth is 13.2%.

For `Cc1ccc[n+](CC(=O)c2cccc3ccccc23)c1`, the growth is 102%.
